Screening results deposited in PubChem BioAssay by Sanford-Burnham Center for Chemical Genomics.
Hits are enriched below; roughly 3% of the tested compounds scored in any of these assays.
SENP8 block-1: inhibitors of human SENP8 protease; purified SENP8, Z-RLRGG-aminoluciferin cleavage, luminescence; inhibition, % at 10 µM; AID 2540; Q96LD8; actives 1.2% (n = 330,000); in the data active means inhibition above about 50%
Target sequence (Q96LD8 whole entry, looked up): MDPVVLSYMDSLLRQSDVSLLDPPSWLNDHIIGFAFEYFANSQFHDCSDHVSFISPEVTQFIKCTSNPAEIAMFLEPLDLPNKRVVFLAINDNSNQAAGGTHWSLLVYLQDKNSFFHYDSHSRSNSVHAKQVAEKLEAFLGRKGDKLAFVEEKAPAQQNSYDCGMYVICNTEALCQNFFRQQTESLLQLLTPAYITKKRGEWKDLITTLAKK
TRAIL sens C8: sensitizes caspase-8 expressing cells to TRAIL. NB7+C8 cells + TRAIL, ATPlite viability luminescence. inhibition (viability loss, TRAIL sensitization), % at 10 µM. actives 1% (n = 360,000);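 active means compounds causing at least 50% loss of cell viability in the single-dose screen, relative to plate controls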
SENP8 block-2: inhibitors of human SENP8 protease. Q96LD8. recombinant SENP8, Nedd8 substrate fluorescence. inhibition, % at 20 µM. actives 0.64% (n = 360,000). AID 602440; in the data active means inhibition mostly above about 40%, no sharp cut-off; inactive means mostly below about 27%
SENP6 inh: SENP6 protease inhibition. actives 1.8% (n = 330,000). AID 2599. inhibition, % at 10 µM. Recombinant SENP6 catalytic domain, aminoluciferin luminescence. Q9GZR1;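 active means inhibition above about 50% at the single tested dose, limit read from the data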;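 further: plate controls were DMSO wells with enzyme for no effect and DMSO wells lacking enzyme for full effect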
Target sequence (Q9GZR1 628-1112 limits assumed): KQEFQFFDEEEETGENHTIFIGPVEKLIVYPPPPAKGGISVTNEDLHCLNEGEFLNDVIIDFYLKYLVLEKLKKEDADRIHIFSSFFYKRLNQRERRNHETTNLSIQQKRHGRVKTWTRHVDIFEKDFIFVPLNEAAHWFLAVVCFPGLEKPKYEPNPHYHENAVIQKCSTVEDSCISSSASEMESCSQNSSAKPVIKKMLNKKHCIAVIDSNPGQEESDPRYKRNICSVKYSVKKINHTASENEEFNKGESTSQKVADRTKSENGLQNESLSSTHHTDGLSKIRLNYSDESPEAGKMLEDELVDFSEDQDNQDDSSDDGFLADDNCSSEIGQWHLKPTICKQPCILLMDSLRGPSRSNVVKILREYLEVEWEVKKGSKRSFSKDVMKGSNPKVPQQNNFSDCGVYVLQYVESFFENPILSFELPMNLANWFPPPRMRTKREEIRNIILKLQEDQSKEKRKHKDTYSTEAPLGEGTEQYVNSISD
PPC-1+TRAIL kill: kills PPC-1 cancer cells in the presence of TRAIL | PPC-1 cells + TRAIL, ATPLite viability luminescence | cell killing (% activity), % at 4 µM or 5 µM | actives 0.41% (n = 220,000) | AID 1443;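 active means cell killing above 50% in the first pass at 4 µM, then a duplicate retest at 5 µM averaging 50% or more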;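 further: plate controls were cells with TRAIL plus DMSO for no effect and medium-only wells lacking cells for full effect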
SENP7 inh: inhibitors of human SENP7 protease | AID 434973 | Q9BQF6 | inhibition, % at 5 µM | actives 1.5% (n = 330,000) | recombinant SENP7, Z-RLRGG-aminoluciferin luminescence, 40 min;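 active means inhibition above about 50% at the single test dose, limit read from the data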;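 further: plate controls were DMSO with enzyme for no effect and no enzyme buffer wells for full effect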
* = called active by the depositor.

Results for N#Cc1ccsc1NC(=O)COC(=O)c1cc2ccccc2cc1O ?
SENP8 block-1: 89.3*; TRAIL sens C8: 6.1; SENP8 block-2: -82.9; SENP6 inh: 96.4*; PPC-1+TRAIL kill: 8.5; SENP7 inh: 89.0*

What do the screens show for `CC1CCc2c(sc(NC(=O)C3=COCCO3)c2C(N)=O)C1` (stereo unspecified)?
SENP8 block-1: -23.3; TRAIL sens C8: 55.4*; SENP8 block-2: -346.1; SENP6 inh: -14.5; SENP7 inh: -12.5

Results for CN1C(=S)SC(N(O)C(=O)Nc2cccc3ccccc23)C1(C)C (stereo unspecified) ?
SENP8 block-1: 22.6; TRAIL sens C8: -24.5; SENP8 block-2: -432.7; SENP6 inh: 57.5*; PPC-1+TRAIL kill: -24.3; SENP7 inh: 25.6

Results for CC1=C(C(=O)Nc2cccc(C(=O)NC(C)c3ccccc3)c2)SCCO1 (stereo unspecified) ?
SENP8 block-1: -14.0; TRAIL sens C8: 10.3; SENP8 block-2: 1.4; SENP6 inh: 0.7; SENP7 inh: -1.4

How did COC(=O)Cn1c(=O)c(C(=O)CCl)c(N)n(Cc2ccccc2)c1=O do in these assays?
SENP8 block-1: 2.5; TRAIL sens C8: 81.7*; SENP8 block-2: 15.0; SENP6 inh: 6.0; PPC-1+TRAIL kill: 10.0; SENP7 inh: 4.9

Results for CCC1CCCCN1c1ccc([N+](=O)[O-])cc1/C=N/NC(=O)Cn1c2ccccc2c(=O)c2ccccc21 (stereo unspecified) ?
SENP8 block-1: -9.6; TRAIL sens C8: 73.7*; SENP8 block-2: -113.5; SENP6 inh: -19.5; PPC-1+TRAIL kill: 22.3; SENP7 inh: -8.1

What do the screens show for `COc1ccc(C2/C=C\CC(NS(=O)(=O)c3ccc(C)cc3)CC(=O)N2Cc2ccccc2F)cc1` (stereo unspecified)?
TRAIL sens C8: -4.3; SENP8 block-2: 6.0; SENP7 inh: -6.0

What do the screens show for `Cc1cc(C)cc(NS(=O)(=O)c2ccc3[nH]cc(C(=O)NCc4ccco4)c(=O)c3c2)c1`?
SENP8 block-1: 4.7; TRAIL sens C8: 83.8*; SENP8 block-2: -100.9; SENP6 inh: 3.3; PPC-1+TRAIL kill: 19.1; SENP7 inh: 4.8

What do the screens show for `Cc1ccc(/C=C2/SC(=O)N(CC(=O)N3CCOCC3)C2=O)s1`?
SENP8 block-1: 2.2; TRAIL sens C8: -2.0; SENP8 block-2: 7.8; SENP6 inh: 6.8; PPC-1+TRAIL kill: 33.5; SENP7 inh: 17.1

What do the screens show for `COc1cc(C(=O)OCC(=O)Nc2cc(S(=O)(=O)N3CCOCC3)ccc2C)ccc1OCC(C)C`?
SENP8 block-1: -2.9; TRAIL sens C8: 6.1; SENP8 block-2: 10.2; SENP6 inh: -11.8; SENP7 inh: 2.7

What do the screens show for `COc1cc(/C=C2/S/C(=N/S(=O)(=O)Cc3ccccc3)NC2=O)c([N+](=O)[O-])cc1OC`?
SENP8 block-1: 1.7; TRAIL sens C8: -3.6; SENP8 block-2: 41.8*; SENP6 inh: 9.4; PPC-1+TRAIL kill: 6.4; SENP7 inh: 5.8

How did COc1cccc(NC(=S)NC(=O)Cc2ccccc2)c1 do in these assays?
SENP8 block-1: -10.7; TRAIL sens C8: -10.0; SENP8 block-2: 9.3; SENP6 inh: -32.4; SENP7 inh: 4.5

Results for N#CC(c1nc2ccccc2nc1N1CCCC1)S(=O)(=O)c1ccccc1 (stereo unspecified) ?
SENP8 block-1: 72.5*; TRAIL sens C8: 4.8; SENP8 block-2: -315.7; SENP6 inh: 74.4*; PPC-1+TRAIL kill: 10.3; SENP7 inh: 39.1

What do the screens show for `Cc1ccc(NCc2ccccc2OCc2ccccc2F)cc1`?
SENP8 block-1: 7.7; TRAIL sens C8: -1.1; SENP8 block-2: 9.7; SENP6 inh: 23.1; PPC-1+TRAIL kill: 27.8; SENP7 inh: 8.6

Results for Cc1c(OCC(=O)C(C)(C)C)ccc2c3c(c(=O)oc12)CCCC3 ?
SENP8 block-1: 12.2; TRAIL sens C8: 8.2; SENP8 block-2: -132.0; SENP6 inh: -12.2; SENP7 inh: -8.3

How did O=C(COC(=O)c1ccco1)Nc1ccc(N2CCOCC2)cc1 do in these assays?
SENP8 block-1: -21.1; TRAIL sens C8: -5.4; SENP8 block-2: 7.9; SENP6 inh: -14.1; SENP7 inh: -19.3

Results for O=C(Nc1ccc2c(c1)OCCO2)c1cccnc1 ?
SENP8 block-1: -21.1; TRAIL sens C8: 11.5; SENP8 block-2: 21.8; SENP6 inh: -9.2; PPC-1+TRAIL kill: 13.2; SENP7 inh: -8.8

How did CC1=NC(=O)C(N=Nc2cccc(C(=O)O)c2)N1c1ccccc1 (stereo unspecified) do in these assays?
SENP8 block-1: -14.2; TRAIL sens C8: 2.6; SENP8 block-2: 21.8; SENP6 inh: 2.1; PPC-1+TRAIL kill: 19.7; SENP7 inh: -5.8

How did CC(C)Oc1ccc(S(=O)(=O)N2CCOCC2)cc1NC(=O)CCCSc1ccccc1 do in these assays?
SENP8 block-1: 2.3; TRAIL sens C8: -3.6; SENP8 block-2: 14.0; SENP6 inh: -3.5; SENP7 inh: -2.2

What do the screens show for `CCN1/C(=C/c2cccc[n+]2C)Sc2ccc(OC)cc21`?
SENP8 block-1: -5.8; TRAIL sens C8: 54.0*; SENP8 block-2: 31.5; SENP6 inh: -0.2; SENP7 inh: 4.3

What do the screens show for `CCOc1ccc(CCNC(=O)Cc2ccc(NC(=O)C3=C(C)OCCS3)cc2)cc1`?
SENP8 block-1: -6.8; TRAIL sens C8: 17.3; SENP8 block-2: 13.9; SENP6 inh: 7.2; SENP7 inh: -0.1

What do the screens show for `CC(C)(C)c1ccc(C(=O)Nc2nnc(SCC(=O)NCC3CCCO3)s2)cc1` (stereo unspecified)?
SENP8 block-1: -2.2; TRAIL sens C8: 93.7*; SENP8 block-2: -52.4; SENP6 inh: 14.7; SENP7 inh: -4.0

How did CC(=O)c1cccc(S(=O)(=O)N2CCC(C(=O)Nc3cccc(C(=O)NC4CC4)c3)CC2)c1 do in these assays?
SENP8 block-1: 6.6; TRAIL sens C8: 18.5; SENP8 block-2: 8.3; SENP6 inh: -6.9; SENP7 inh: -0.7

How did Cc1[nH]n(-c2ccccc2)c(=O)c1N=Nc1ccccc1O do in these assays?
SENP8 block-1: -6.3; TRAIL sens C8: 56.8*; SENP8 block-2: 40.2*; SENP6 inh: 15.5; PPC-1+TRAIL kill: 46.0; SENP7 inh: -9.1

Results for Cc1cc(C)c(S(=O)(=O)/N=C2\C=C(Nc3ccc(C(=O)O)cc3)C(=O)c3ccccc32)c(C)c1 ?
SENP8 block-1: 88.2*; TRAIL sens C8: 58.2*; SENP8 block-2: 56.9*; SENP6 inh: 89.1*; SENP7 inh: 42.4

What do the screens show for `CC(=O)OCC(=O)Nc1ccc([N+](=O)[O-])cc1Cl`?
SENP8 block-1: -1.9; TRAIL sens C8: -10.8; SENP8 block-2: 12.5; SENP6 inh: 6.6; PPC-1+TRAIL kill: 13.0; SENP7 inh: 6.1

How did Nc1cccc(C2=Nc3cccc4cccc(c34)N2)c1 do in these assays?
TRAIL sens C8: 6.0; SENP8 block-2: 45.7*; PPC-1+TRAIL kill: 12.4

Results for O=C(N=Nc1c(O)[nH]c2ccc(Br)cc12)c1cc(-c2cccs2)nc2ccccc12 ?
TRAIL sens C8: 86.8*; SENP8 block-2: -64.0; PPC-1+TRAIL kill: 15.7

What do the screens show for `CCC(=O)Nc1ccc(C2C(=O)c3ccccc3C2=O)cc1`?
SENP8 block-1: 34.3; TRAIL sens C8: 72.6*; SENP8 block-2: 15.1; SENP6 inh: 36.4; SENP7 inh: -4.5

What do the screens show for `COC(=O)c1ccc(CNC(=O)CCNC(=O)c2ccco2)cc1`?
SENP8 block-1: -2.6; TRAIL sens C8: 21.9; SENP8 block-2: 3.4; SENP6 inh: -6.1; SENP7 inh: 3.3
